Measurements reported in PubChem BioAssay.
Values joined by “and” are separate entries in the source; they are usually repeats but may differ in a detail not shown here. Equal entries are not always repeated. Active and inactive are the calls of the source.

Assays:
[1] = compounds binding Alexa647 anti-His antibody – biochemical, small-molecule microarray, 635 nm fluorescence, artefact control for SMM control protein annotation, primary screen (AID 1128); conditions: higher = more signal;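 also: score merges feature fluorescence with signal-to-noise for each printed compound spot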
[2] = system: Human papillomavirus type 1a E7 protein (residues 1-88); assay: HPV1a E7 small-molecule binders, primary screen, biochemical, small-molecule microarray, residues 1-88, 635 nm (AID 1129); conditions: small-molecule microarray binding, fluorescence 635 nm; higher = more signal
[3] = target: Focal adhesion kinase 1 (Homo sapiens) (UniProt Q05397); assay: PTK2 protein binding on printed compound slides – biochemical, small-molecule microarray, 635/667 nm fluorescence, BSA, DTT, primary screen (AID 1130); conditions: 635 nm fluorescence, higher = more signal;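 also: composite of spot emission at 667 nm and signal to noise over triplicate slides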
[4] = system: Fibrinogen (Alexa647-labelled); assay: Alexa647-fibrinogen binding to printed small molecules – biochemical, small-molecule microarray, 635/667 nm fluorescence, artefact control for SMM control-protein annotation, profiling panel (AID 1131); conditions: fibrinogen-A647 binding fluorescence, higher = more signal;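 also: z-score merges 667 nm fluorescence with per-spot signal-to-noise over triplicate slides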
[5] = target: Follistatin (Homo sapiens) (UniProt P19883); assay: FST protein binding to printed compounds – biochemical, small-molecule microarray, 635/667 nm fluorescence, primary screen (AID 1132); conditions: 635 nm fluorescence, higher = more signal
[6] = target: Fibroblast growth factor 2 (Homo sapiens) (UniProt P09038); assay: basic fibroblast growth factor binding to printed compounds – biochemical, small-molecule microarray, 635/667 nm fluorescence, primary screen (AID 1133); conditions: FGF2, fluorescence 635/667, higher = more signal
[7] = JC-1 mitochondrial potential readout, lung cancer cells – cell-based, A549, JC-1 fluorescence, basal, 24 h, 100 nL, profiling panel (AID 1138); conditions: higher = more signal;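 also: A549 lung adenocarcinoma cells under basal conditions with no added stimulus; test concentration not given here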
Lefty1 = Lefty1 protein binding to printed compounds – biochemical, small-molecule microarray, 635/667 nm fluorescence, primary screen (AID 1139); conditions: fluorescence 635/667, higher = more signal
[8] = system: wheat germ agglutinin (Triticum aestivum), Alexa647-labelled; assay: Alexa647-WGA lectin binding to printed small molecules – biochemical, small-molecule microarray, 635/667 nm fluorescence, artefact control for SMM control-protein annotation, profiling panel (AID 1140); conditions: WGA-A647 binding, 635 nm fluorescence, higher = more signal;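 also: score merges 667 nm feature emission with signal to noise over triplicate slides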
[9] = target: Luciferin 4-monooxygenase (Photinus pyralis) (UniProt P08659); assay: inhibition of purified Photinus pyralis luciferase – biochemical, luminescence, purified enzyme, 2006 set, primary screen (AID 1141); conditions: purified firefly luciferase, SteadyGlo luminescence, 30 min; higher = more signal, called active from +8 up or from −8 down;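 also: cell-free assay with purified firefly luciferase at 100 ng per well in PBS; test concentration not given here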
Sequence of Luciferin 4-monooxygenase (Photinus pyralis) (P08659 whole entry, looked up): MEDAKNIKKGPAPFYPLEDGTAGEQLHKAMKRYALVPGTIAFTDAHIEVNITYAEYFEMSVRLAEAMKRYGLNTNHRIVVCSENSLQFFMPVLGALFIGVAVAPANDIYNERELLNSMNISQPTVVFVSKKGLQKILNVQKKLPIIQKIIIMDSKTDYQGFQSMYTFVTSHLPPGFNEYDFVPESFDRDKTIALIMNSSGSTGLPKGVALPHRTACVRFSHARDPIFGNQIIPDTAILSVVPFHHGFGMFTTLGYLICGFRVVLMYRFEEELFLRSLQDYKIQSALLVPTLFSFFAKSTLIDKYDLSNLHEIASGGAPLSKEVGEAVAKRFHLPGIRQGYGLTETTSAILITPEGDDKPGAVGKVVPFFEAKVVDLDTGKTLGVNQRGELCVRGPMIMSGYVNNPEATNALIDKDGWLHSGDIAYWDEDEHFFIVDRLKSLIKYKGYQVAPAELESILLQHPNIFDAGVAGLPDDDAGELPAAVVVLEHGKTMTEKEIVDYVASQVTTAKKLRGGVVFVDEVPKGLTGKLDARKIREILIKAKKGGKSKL

Sequence of Fibroblast growth factor 2 (Homo sapiens) (P09038 whole entry, looked up): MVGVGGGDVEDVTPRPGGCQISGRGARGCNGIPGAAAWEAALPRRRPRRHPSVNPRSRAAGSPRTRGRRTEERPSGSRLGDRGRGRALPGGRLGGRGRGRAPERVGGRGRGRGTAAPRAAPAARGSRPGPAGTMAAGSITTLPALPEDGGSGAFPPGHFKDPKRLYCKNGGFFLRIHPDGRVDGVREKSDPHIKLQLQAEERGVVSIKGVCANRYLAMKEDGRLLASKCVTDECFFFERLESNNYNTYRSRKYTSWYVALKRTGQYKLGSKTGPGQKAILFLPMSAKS
Sequence of Follistatin (Homo sapiens) (P19883 whole entry, looked up): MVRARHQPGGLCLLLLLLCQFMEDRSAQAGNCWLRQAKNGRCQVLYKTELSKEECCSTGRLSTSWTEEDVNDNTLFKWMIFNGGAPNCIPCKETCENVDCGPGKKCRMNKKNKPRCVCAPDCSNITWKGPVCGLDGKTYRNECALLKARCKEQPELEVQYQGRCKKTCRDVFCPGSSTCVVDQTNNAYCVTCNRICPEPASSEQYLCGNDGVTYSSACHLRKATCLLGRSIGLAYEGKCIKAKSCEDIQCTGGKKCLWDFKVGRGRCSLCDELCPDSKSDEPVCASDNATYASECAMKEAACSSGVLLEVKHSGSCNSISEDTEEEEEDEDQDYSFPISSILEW
Sequence of Focal adhesion kinase 1 (Homo sapiens) (Q05397 whole entry, looked up): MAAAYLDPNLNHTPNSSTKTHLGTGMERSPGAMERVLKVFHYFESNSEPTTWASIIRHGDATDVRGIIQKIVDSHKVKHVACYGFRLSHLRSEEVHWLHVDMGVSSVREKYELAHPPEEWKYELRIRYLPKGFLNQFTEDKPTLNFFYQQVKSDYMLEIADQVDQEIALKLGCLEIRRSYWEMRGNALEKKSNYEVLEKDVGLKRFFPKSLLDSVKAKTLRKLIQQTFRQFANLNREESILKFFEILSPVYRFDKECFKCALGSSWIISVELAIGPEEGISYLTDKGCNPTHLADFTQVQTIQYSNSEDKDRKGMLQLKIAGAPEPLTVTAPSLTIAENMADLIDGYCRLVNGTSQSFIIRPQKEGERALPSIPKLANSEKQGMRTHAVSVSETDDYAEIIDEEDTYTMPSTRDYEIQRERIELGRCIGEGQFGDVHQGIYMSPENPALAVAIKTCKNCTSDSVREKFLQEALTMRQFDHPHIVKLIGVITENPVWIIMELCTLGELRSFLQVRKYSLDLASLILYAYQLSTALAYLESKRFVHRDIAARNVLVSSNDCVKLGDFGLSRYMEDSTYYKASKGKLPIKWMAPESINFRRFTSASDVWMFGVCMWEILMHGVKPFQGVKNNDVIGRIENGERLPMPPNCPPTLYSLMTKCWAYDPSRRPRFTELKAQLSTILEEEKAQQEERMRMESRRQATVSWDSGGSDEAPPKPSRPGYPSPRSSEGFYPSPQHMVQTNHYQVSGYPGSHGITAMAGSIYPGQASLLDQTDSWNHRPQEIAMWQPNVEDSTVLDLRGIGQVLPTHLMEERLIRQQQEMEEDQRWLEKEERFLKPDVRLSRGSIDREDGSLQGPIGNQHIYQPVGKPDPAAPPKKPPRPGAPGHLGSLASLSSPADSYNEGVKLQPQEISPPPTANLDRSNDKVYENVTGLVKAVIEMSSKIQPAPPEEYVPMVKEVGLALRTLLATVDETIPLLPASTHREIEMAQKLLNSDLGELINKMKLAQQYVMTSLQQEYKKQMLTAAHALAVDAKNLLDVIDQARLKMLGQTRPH

Row | SMILES | composite z-score [1] | composite z-score [2] | composite z-score [3] | composite z-score [4] | composite z-score [5] | composite z-score [6] | z-score [7] | composite z-score (Lefty1) | composite z-score [8] | z-score [9]
1 | C=CCN(Cc1ccccc1)C(=O)C1N(CCOCCO)C(=O)C2C(C(=O)O)C3C=CC21O3 (stereo not given) | -1.85 and -0.223 | -0.804 and -0.812 | -1.29 and -0.708 | -1.23 and -1.34 | -3.29 and -1.2 | -2.01 and -1.98 | 1.2 and -0.743 | -2.56 and -2.05 | -0.94 and -1.25 | -0.582 (inactive) and 1.28 (inactive)
2 | C=CCN(CCCC)C(=O)C1N(c2c(Cl)cccc2CO)C(=O)C2C(C(=O)O)C3C=CC21O3 (stereo not given) | -1.86 and 1.18 | -1.93 and -0.108 | -0.983 and 0.896 | -1.58 and -2.29 | -1.71 and -0.64 | -1.09 and -1.49 | -1 and -0.998 | -2.11 and -0.973 | -1.16 and -0.0139 | 0.758 (inactive) and 1.51 (inactive)
3 | C[N+](C)(C)CCCCCCNC(=O)[C@H]1C[C@H]2C(=O)N[C@@H](CCCC[N+](C)(C)C)C(=O)N2[C@H]1c1cccc(OCCO)c1 | 1.91 and 1.46 | 0.516 and -0.266 | -0.063 and 0.0884 | 0.638 and -0.338 | 1.39 and 1.43 | 1.82 and 1.66 | 0.357 and -0.307 | 1.59 and 0.768 | 0.348 and 0.29 | -0.0709 (inactive) and 0.15 (inactive)
4 | C[C@@H]1CN2[C@@H](CC[C@@H](C)[C@@H]2c2ccc(Br)cc2)C(=O)O1 | 0.513 and -0.557 | -1.13 and 0.142 | -0.0732 and 0.591 | -0.459 and -0.964 | -0.138 and 0.0634 | 0.0798 and 0.44 | 1.14 and 1.07 | -0.0013 and 0.133 | -0.556 and 0.125 | -0.678 (inactive) and -1.36 (inactive)
5 | C=CCN(C(=O)C(c1cccs1)N(C(=O)/C=C\C(=O)O)c1c(Cl)cccc1CO)c1ccc(OC)cc1 (stereo not given) | -1.78 and -1.48 | -1.15 and -0.74 | -0.93 and -0.641 | -1.13 and -0.594 | -2.61 and -1.19 | -2.55 and -1.44 | 1.26 and 1.98 | -2.98 and -2.04 | -0.55 and 0.213 | -1.47 (inactive) and -1.26 (inactive)
6 | CC(CO)N1C(=O)[C@@H]2C3C(=O)OCCC=C[C@H]3OC23C=CCN(Cn2nnc4ccccc42)C(=O)[C@@H]13 (stereo not given in full) | 0.398 and 1.77 | -0.66 and 0.136 | -0.244 and -0.0494 | -0.332 and -0.0118 | -0.93 and 0.345 | -1.31 and -0.224 | -0.469 and -0.766 | -1.34 and 0.247 | -0.711 and -0.23 | 0.0511 (inactive) and 0.399 (inactive)
7 | COC(=O)[C@@]1(Cc2ccccc2)[C@H]2c3cc(C(=O)N(C)C)n(Cc4ccc(C)c(F)c4F)c3C[C@H]2CN1C(=O)c1ccccc1 | 1.95 and 1.06 | 1.24 and 1.25 | 0.73 and 1.04 | 0.966 and 1.01 | 0.096 and 1.26 | -0.824 and -0.149 | -1.17 and -1.14 | -0.587 and 0.642 | 0.899 and 1.03 | -1.27 (inactive) and 0.773 (inactive)
8 | C=CCN(C(=O)C(c1cccs1)N(CCOCCO)C(=O)/C=C\C(=O)O)c1ccc(OC)cc1 (stereo not given) | -0.542 and -1.89 | -0.923 and -1.57 | -0.303 and -0.67 | -0.627 and -1.54 | -0.745 and -1.07 | -0.993 and -1.6 | 0.13 and 1 | -0.208 and -1.45 | -0.628 and -2.28 | 0.286 (inactive) and -2.02 (inactive)
9 | COC(=O)C1=C(C)N(Cc2ccccc2)[C@]23O[C@](C(=O)OC)(C(=O)N2[C@@H]1c1ccccc1)[C@@H](C(=O)OC)[C@H]3C(=O)OC | 0.297 and 1.07 | -0.813 and 0.143 | -0.277 and 0.2 | -2.79 and -0.188 | -0.998 and 0.452 | -0.179 and 0.403 | 0.604 and 0.301 | -0.625 and 0.747 | 0.753 and -0.487 | -0.781 (inactive) and -1.8 (inactive)
10 | C=C[C@@H](OC)[C@H](O)c1ccc(OC)c(O)c1 | 0.0608 and -0.368 | -0.285 and -1.14 | -0.294 and -1.03 | -0.267 and -0.492 | 1.03 and 0.477 | 0.731 and 0.0203 | -0.366 and 0.877 | 0.85 and -0.493 | -0.368 and 0.0786 | 0.318 (inactive) and -0.905 (inactive)
11 | Cc1ccc(S(=O)(=O)OC[C@@H]2CN3[C@@H](CC[C@@H](C)[C@@H]3c3ccc(Br)cc3)C(=O)O2)cc1 | 0.882 and -0.0006 | 0.433 and 0.434 | 0.0343 and 0.0817 | 0.555 and 0.193 | 0.137 and 0.577 | 0.281 and 0.102 | -0.346 and 0.285 | 0.229 and 0.512 | 0.382 and 0.37 | 0.39 (inactive) and 0.13 (inactive)
12 | C[C@@H](ON=C1[C@H]2CCn3c(=O)n(-c4ccccc4)c(=O)n3[C@H]2[C@H](O)[C@@H]2O[C@H]12)c1cn([C@H](CO)Cc2ccccc2)nn1 | 2.66 | 0.23 | -0.109 | 0.343 | 0.523 | 0.185 | -0.546 | 0.467 | -0.424 | -0.116 (inactive)
13 | C=CCN(C(=O)C1N(c2c(Cl)cccc2CO)C(=O)C2C(C(=O)O)C3C=CC21O3)C(C)(C)C (stereo not given) | -0.687 and -0.455 | 0.0063 and -0.941 | -0.0019 and 0.0154 | -0.925 and -0.724 | -0.85 and -0.957 | -1.46 and -0.409 | -0.868 and 1.49 | -1.33 and -1.93 | -0.0278 and -0.665 | 1.15 (inactive) and -1.5 (inactive)
14 | C[C@@H]1CC[C@H]2C(=O)O[C@H](CN=[N+]=[N-])CN2[C@H]1c1ccc(Br)cc1 | 0.755 and 0.806 | -0.841 and -0.245 | 0.073 and 0.0778 | 0.142 and 0.149 | 0.506 and -0.488 | 0.0443 and -0.132 | 0.703 and 0.206 | 0.212 and 0.0831 | -0.276 and -0.0024 | 0.788 (inactive) and -1.42 (inactive)
